Assay results as given in PubChem BioAssay (NCI).
Compounds without any hit were thinned out: in the full panel of roughly 79,000, 15% have a hit. A number with no mark means an inactive call. No stated cut-off is given here; in the data, active means growth inhibition above about 70%; inactive means the rest.

Assay: NCI Yeast Anticancer Drug Screen. Data for the cln2 rad14 strain (AID 165);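 further: 0% = growth equal to vehicle treated cultures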
Conditions: S. cerevisiae cln2 rad14 strain, at 50.0 µM, hits give high values
In short: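 Test compounds were added to cln2 rad14 yeast cultures; inhibition of growth was then determined by comparison with vehicle treatment.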

Row | Compound | growth inhibition [%]
1 | ON1c2ccccc2-c2ccccc2C1(c1ccccc1)c1ccccc1 | 69.8
2 | O=C(OCc1ccccc1)c1ccccc1O | -16.1
3 | C=CCCCCCCCCC(=O)OC | -10.5
4 | CC(=O)c1c(C)cc(C)nc1C | 10
5 | Cc1cccc(CCSCCc2cccc(C)[n+]2[O-])[n+]1[O-] | 17.4
6 | CCCNc1nc(N)[nH]c(=O)c1NC=O | -12.3
7 | C(=C\c1cc(-c2cc(/C=C/c3ccccc3)[nH]n2)n[nH]1)/c1ccccc1 | 13.2
8 | C=CCCCCCCCCC(=O)Nc1cc2c3c(c1)CCCN3CCC2 | -13.8
9 | O=C1C=Cc2ccccc2/C1=C/c1nc(-c2ccc(Cl)cc2)oc1O | -1.2
10 | COn1c(-c2ccccc2)nc2c1C(=O)N(C)CN2C | -47.8
11 | CCCCCCCC[N+](C)([O-])CCCCCC[N+](C)([O-])CCCCCCCC (configuration not stated) | 66.8
12 | O=C(NI1OC(=O)c2ccccc21)c1ccc(Cl)cc1 | -17.5
13 | COc1ccc(N=Cc2ccc([N+](=O)[O-])cc2)cc1 | -22.4
14 | Cc1c(Cl)cccc1NC(=O)OC/C=C/c1ccccc1 | -9.35
15 | COc1ccc(/C=C2\CCN=C2c2ccccc2)cc1OC | -23.3
16 | Cc1[nH]c2ccccc2c1-c1cc(-c2cc(-c3c(C)[nH]c4ccccc34)nc(N)n2)nc(N)n1 | 3.05
17 | CN(C)C=N[C@@H](C(=O)O)c1ccccc1 | 8.8
